Pol eta inh: blocks human DNA polymerase eta activity; Q9Y253; recombinant Pol eta, fluorescent DNA replication assay; Potency, µM (doses to about 114 µM), for inactives: at the highest dose activity change, negative = inhibition, most hits filed as inhibitors; 390,000 compounds, 1.2% hits; AID 588591; also: % is scaled to controls: 0 for no effect and ±100 for the full control effect
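Fluorescent replication assay: 50 nM final substrate added after a 15 min room-temperature compound preincubation with 10 nM enzyme. Signal taken at 0 min and again at 10 min.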
Pol kappa inh: DNA polymerase kappa (human) inhibition | purified Pol kappa, fluorescent DNA synthesis assay, 10 min | Potency, µM (titrated, usually from 107 µM), for inactives: at the highest dose activity, negative = inhibition, actives largely listed as inhibitors | 400,000 compounds, 0.53% hits | AID 588579; also: % is scaled to controls: 0 for no effect and ±100 for the full control effect
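Enzyme at 10 nM met test compounds for 15 min at room temperature. Substrate addition (50 nM final) began the reaction, which was monitored by fluorescence at 0 and 10 min.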
POLB inh: DNA polymerase beta (human) inhibition; Pol beta primer extension/strand displacement, fluorescence kinetic; AID 485314; 340,000 compounds, 1.3% hits; Potency, µM (highest dose often 114 µM), for the others: at the highest dose activity change, negative = inhibition, hits mostly inhibitors; also: % is scaled to controls: 0 for no effect and ±100 for the full control effect
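Pol beta (10 nM) was preincubated with compound for 15 min at room temperature. The reaction was then started with 50 nM substrate and read immediately and after a further 10 min at room temperature.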
WRN helicase inh: blocks human WRN helicase | Potency, µM (series often up to 114 µM), for the others: at the highest dose activity change, negative = inhibition, actives largely listed as inhibitors | Q14191 | WRN helicase unwinding, fluorescent forked duplex, kinetic | 360,000 compounds, 0.46% hits; also: % is scaled to controls: 0 for no effect and ±100 for the full control effect; nearly all actives have a fitted effect of over 55% in size
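Fluorescence dequenching readout, ex 525 nm/em 598 nm, kinetic mode: forked duplex DNA (100 nM final) with adjacent fluorophore and quencher unwound by WRN (20 nM final) with 2 mM ATP. Compound preincubation 15 min, room temperature.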
Pol iota inh: DNA polymerase iota (human) inhibition; Q9UNA4; Pol iota fluorescent replication assay, 10 min; Potency, µM (top dose mostly 115 µM), for the others: top-dose activity, negative = inhibition, most hits filed as inhibitors; 390,000 compounds, 1% hits; AID 588590
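Pol iota at 10 nM preincubated 15 min with compounds at room temperature; reaction started with fluorescent substrate, 50 nM final. Fluorescence read kinetically at 0 and 10 min; buffer-only wells as negative control.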
Active calls of the source: *; ? = inconclusive; / = no result given; [ ] = another dose, or the depositor's remark. Only some compounds are listed: those with a hit (about 2.3% of all), similar ones and a draw of the others. Calls follow the shape of the dose curve; as a rule, active = well fitted curve in the direction sought with a large enough effect; inconclusive = small, poorly fitted or top-dose-only effect, or another doubt; inactive = no such curve, though single readings can be large; an effect the other way counts as inactive or inconclusive. Potency is read from the fitted curve at half-maximal effect.

SMILES	Pol eta inh	Pol kappa inh	POLB inh	WRN helicase inh	Pol iota inh
CCN1CCC(N(Cc2cccc(OC)c2)C(=O)Nc2cccc(C)c2C)CC1	-14%	-22%	1%	/	3%
CN(C1=C(NC(=O)c2ccccc2)C(=O)c2ccccc2C1=O)C1CCS(=O)(=O)C1 (stereo unspecified)	79µM*	6%[60.1 µM]	?	-1%	7.9µM*
Nc1nc(SCC(=O)Nc2ccc(C(F)(F)F)cc2)[nH]c(=O)c1NC(=O)c1ccc(F)c(F)c1	-6%	-8%	-1%	-12%	22%
O=C(COC(=O)COc1ccccc1)NCc1ccco1	-4%	1%	/	-4%	15%
Cc1cc(/C=C2/C(=O)NN(c3ccccc3)C2=O)c(C)n1-c1ccc(O)cc1	-8%	-12%	8%	-19%	-9%
C/C(=C\COc1c2ccoc2cc2oc(=O)ccc12)CCC(O)C(C)(C)O (stereo unspecified)	/	-11%[60.1 µM]	/	/	/
CCCCCCCCCCCCCC/C(C(=O)O)=C(\C)C(=O)O	/	10%[60.1 µM]	/	/	/
Cc1cccc(-n2nc3c(c2NC(=O)c2ccco2)CSC3)c1C	13µM*	28µM*	?	45µM*	14µM*
Cc1cc(C)cc(NC(=O)c2ccc3c(c2)nnn3C2CCCC2)c1	-21%	-9%	1%	/	-7%
CCOC(=O)C1Nc2ccc(Br)cc2C2C=CCC12 (stereo unspecified)	79µM*	?	?	-21%	45µM*
CCOC(=O)c1cc(-c2ccccc2)n(CC(=O)Nc2ccccc2OCC)c1C	-16%	-2%[60.1 µM]	-11%	/	6%
O=C(C[n+]1cccc(Cl)c1)c1ccc(O)c(O)c1	/	2.2µM*	/	/	?
Cc1cc(C)cc(OCC(=O)NCc2nc(-c3ccccc3)no2)c1	-8%	-10%	-29%	-6%	89µM*
CCc1ccc(CNc2ccc(O)cc2)cc1	25µM*	-18%	?	45µM*	2.8µM*
CCOc1ccc(NC(=O)c2cc(S(=O)(=O)NC3CCCC3)ccc2F)cc1	-10%	-10%[60.1 µM]	2%	/	23%
Cc1ccc(NC(=O)Nc2nnc(-c3ccncc3)s2)cc1C	89µM*	?	1%	-5%[11.6 µM]	22µM*
CCCC(=O)Nc1sc2c(c1C(=O)OC)C(C(=O)OC)CC2 (stereo unspecified)	-6%	-3%	-1%	-5%	-2%
COc1ccc(CN2C(=O)C(NC(=O)c3ccccc3C)(C(F)(F)F)N=C2c2ccccc2)cc1 (stereo unspecified)	-13%	-5%	-7%	/	2%
Cc1nn(-c2ccc(N3CCCCC3)nn2)c(C)c1CCC(=O)NCc1ccc(OC(C)C)cc1	12%	0%	44%	/	5%
CCC[C@@H]1NC(=O)[C@@H](NC(C)=O)CSSC[C@@H](C(N)=O)NC(=O)CNC(=O)[C@H](Cc2c[nH]c3ccccc23)NC(=O)[C@H](CCCN=C(N)N)NC(=O)[C@H](Cc2ccc3ccccc3c2)NC(=O)[C@H](Cc2cnc[nH]2)NC(=O)[C@H](CCCN=C(N)N)NC1=O	/	1%[60.1 µM]	/	/	/
CCCNC(=O)CSc1nc2nc(C)c(Cc3ccccc3Cl)c(C)n2n1	-19%	10%	30%	/	10%
C(=C\c1ccnc2ccccc12)/c1ccc(-[n+]2cc[n+](-c3ccc(/C=C/c4ccnc5ccccc45)cc3)cc2)cc1	/	-11%	/	/	7%
COc1cccc(/C=N/Nc2nnc(C)n2N)c1O	-20%	-1%	0%	1%	4µM*
CC(=O)N1CCCc2ccc(NC(=O)c3ccc(C(F)(F)F)cc3)cc21	-11%	-12%[60.1 µM]	-2%	/	18%
O=C(C[n+]1ccccc1Cl)c1cccc([N+](=O)[O-])c1	/	-5%	/	/	20%
SMILES	Pol eta inh	Pol kappa inh	POLB inh	WRN helicase inh	Pol iota inh
Cc1nnc(N/N=C/c2ccco2)n1N	-15%	-7%	30%	-10%	10µM*
CC(C)N(C(=O)Nc1ccc2nsnc2c1)C(C)C	8.9µM*	50µM*	10µM*	?	1µM*
COc1ccc(-c2cc(C(=O)N3CCCCCC3)c3ccccc3n2)c(OC)c1	?	-39%	22µM*	-15%	79µM*
O=C(CN1C(=O)S/C(=C\c2ccc(Cl)cc2)C1=O)NNC(=O)c1ccccc1O	?	-36%	50µM*	?	?
CCc1ccccc1NC(=O)c1cc(S(=O)(=O)N2CCCc3ccccc32)ccc1F	-9%	-8%[60.1 µM]	26%	/	0%
Cc1ccc(N2C(=O)[C@@H]3[C@H](C2=O)C2c4ccccc4C=CN2[C@@H]3C(=O)c2ccco2)c(C)c1 (stereo partly specified)	28µM*	-23%	21%	-28%	?
O=C(CN1C(=O)S/C(=C\c2ccccc2)C1=O)Nc1cc([N+](=O)[O-])ccc1O	79µM*	0%	-1%	-1%[11.6 µM]	-21%
NC(=O)CSC1=N/C(=C\c2ccco2)C(=O)N1c1ccc(OC(F)F)cc1	32%	?	-23%	-10%[11.6 µM]	35µM*
Cc1cc(S(=O)(=O)C(CNC(=O)c2ccc(OC(C)C)cc2)c2cccs2)ccc1F (stereo unspecified)	?	-15%[60.1 µM]	11%	/	-11%
COCCn1c(C)cc(C(=O)COC(=O)c2ccc([N+](=O)[O-])o2)c1C	79µM*	-26%	?	1%	?
COc1cc2nc(N3CCCN(C)CC3)nc(NC3CCOCC3)c2cc1OC	/	-5%	/	/	-5%
COc1ccccc1NC(=O)CCSCCC(=O)Nc1ccccc1OC	?	-23%	56µM*	-13%	-12%
O=C(NNS(=O)(=O)c1cccc(Cl)c1)c1cc(-c2ccc(F)cc2)nc2ccccc12	?	-17%	50µM*	-15%	?
CN(C)c1ccc(/C=C/c2c(Br)cnc3ccccc23)cc1	/	-4%	/	/	-10%
CC(O)[C@@H](O)[C@H]1CNc2nc(N)[nH]c(=O)c2N1 (stereo partly specified)	-3%[57.1 µM]	/	17%[57.1 µM]	/	2%[58.9 µM]
O=C(Nc1nc(-c2ccccn2)cs1)c1ccc([N+](=O)[O-])o1	35µM*	-19%	?	?	22µM*
CC[C@H](C)[C@H](NC(=O)[C@H](Cc1ccccc1)NC(=O)[C@H](CCC(=O)O)NC(=O)[C@H](CCCCN)NC(=O)[C@H](C)NC(=O)[C@H](C)NC(=O)[C@H](CCC(N)=O)NC(=O)CNC(=O)[C@H](CCC(=O)O)NC(=O)[C@H](CC(C)C)NC(=O)[C@H](Cc1ccc(O)cc1)NC(=O)[C@H](CO)NC(=O)[C@H](CO)NC(=O)[C@@H](NC(=O)[C@H](CC(=O)O)NC(=O)[C@H](CO)NC(=O)[C@@H](NC(=O)[C@H](Cc1ccccc1)NC(=O)[C@@H](NC(=O)CNC(=O)[C@H](CCC(=O)O)NC(=O)[C@H](C)NC(=O)[C@@H](N)Cc1cnc[nH]1)[C@@H](C)O)[C@@H](C)O)C(C)C)C(=O)N[C@@H](C)C(=O)N[C@@H](Cc1c[nH]c2ccccc12)C(=O)N[C@@H](CC(C)C)C(=O)N[C@H](C(=O)N[C@@H](CCCCN)C(N)=O)C(C)C	/	15%[60.1 µM]	/	/	/
Cc1cccc(OCCC(=O)NO)c1	/	1%	/	/	14%
O=C(Nc1ccc(F)cc1F)c1cc2ccc3cccnc3c2[nH]1	-9%	-42%	18µM*	/	?
Cc1ccc(S(=O)(=O)c2nc(-c3ccco3)oc2SC(C)c2ccccc2)cc1 (stereo unspecified)	?	-17%	?	/	?
CCOC(=O)CS(=O)(=O)c1nc(-c2ccccc2)cc(C(F)(F)F)n1	-2%	-20%	1%	56µM*	-16%
COc1cccc(=O)c2c(C)n(-c3ccc(C(=O)O)cc3)c(C)c12	13µM*	50µM*	16µM*	?	16µM*
CC(C)Nc1nnc(SCC(=O)Nc2sccc2C#N)s1	32µM*	-34%	/	-4%[11.6 µM]	?
COc1cc2c(C(=O)N3CCN(c4cccc(C(F)(F)F)c4)CC3)cn(CC(C)C)c(=O)c2cc1OC	-21%	-13%[60.1 µM]	-5%	/	89µM*
Cc1ccc([N+](=O)[O-])cc1S(=O)(=O)Nc1ccc(C(=O)NCC2CCCO2)cc1 (stereo unspecified)	79µM*	-11%	/	-9%	?
C#CCOCCOCCOCCNc1nc(N2CCN(C(=O)CCCCCCCCCCNC(=O)[C@H](CCCCN)n3cc(C)nn3)CC2)nc(N2CCN(C(=O)CCCCCCCCCCNC(=O)[C@@H]([C@H](C)O)n3cc(C)nn3)CC2)n1	-21%	-7%	/	-9%	?
